Data on one sequence can be found in article PMC7862700, “An all-to-all approach to the identification of sequence-specific readers for epigenetic DNA modifications on cytosine”.

Test in all cases: DAPPL (digital affinity profiling via proximity ligation, sequencing); 10 mM Tris-HCl pH 7.5, 50 mM NaCl, 1 mM DTT, 4% glycerol, room temperature, 30 min; GST-TFs on glutathione beads, 16-mer random dsDNA library, 0.1% formaldehyde crosslink after washing; high values mean tight binding
The target of one assay is T1, FEV (Homo sapiens, UniProt Q99581 1-238).
T1 sequence: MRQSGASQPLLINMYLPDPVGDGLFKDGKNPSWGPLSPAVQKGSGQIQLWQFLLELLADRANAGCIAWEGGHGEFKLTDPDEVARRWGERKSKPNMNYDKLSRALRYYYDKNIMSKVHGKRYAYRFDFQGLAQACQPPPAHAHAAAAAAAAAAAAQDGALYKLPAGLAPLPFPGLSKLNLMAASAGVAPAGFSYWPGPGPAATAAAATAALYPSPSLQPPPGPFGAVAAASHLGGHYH
Particulars: protein: recombinant; tags: N-terminal GST; dsDNA, one strand shown. The method, boiled down:
(§1)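 Binding signal is given per hexamer as its read frequency for a factor divided by its frequency in the tag-only sample. GST-fused human transcription factors were expressed in yeast, captured on glutathione beads, barcoded with DNA and pooled with that sample, then incubated with 200 nmole of a 16-mer random double-stranded DNA library in Tris/NaCl/DTT/glycerol buffer for 30 min at room temperature. The pools were then washed, crosslinked, proximity-ligated, amplified by PCR and sequenced on an Illumina NextSeq500.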

The next assay deals with ETV5 (Homo sapiens, UniProt P41161 1-510). Particulars: protein: recombinant; tags: N-terminal GST; dsDNA, one strand shown. The method, boiled down:
as §1

The next assay addresses HSF1 (Homo sapiens, UniProt Q00613 1-529). To be noted: protein: recombinant; tags: N-terminal GST; chain copies: 3; dsDNA, one strand shown. The method, boiled down:
as §1

A further assay addresses T2, SPIC (Homo sapiens, UniProt Q8N5J4 1-248).
T2 sequence: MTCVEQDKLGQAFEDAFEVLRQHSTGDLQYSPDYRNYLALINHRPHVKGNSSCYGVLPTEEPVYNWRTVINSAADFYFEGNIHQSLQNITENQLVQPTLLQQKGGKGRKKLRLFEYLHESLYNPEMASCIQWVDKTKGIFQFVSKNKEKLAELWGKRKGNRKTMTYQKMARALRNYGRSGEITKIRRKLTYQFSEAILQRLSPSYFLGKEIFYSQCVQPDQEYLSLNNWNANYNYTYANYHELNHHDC
To be noted: protein: recombinant; tags: N-terminal GST; dsDNA, one strand shown. The method, boiled down: as §1

For another assay, the target named is ELF4 (Homo sapiens, UniProt Q99607 1-663). To be noted: protein: recombinant; tags: N-terminal GST; dsDNA, one strand shown. The method, boiled down: as §1
For the next assay, the target named is T3, ELK4 (Homo sapiens, UniProt P28324-2 1-405).
T3 sequence: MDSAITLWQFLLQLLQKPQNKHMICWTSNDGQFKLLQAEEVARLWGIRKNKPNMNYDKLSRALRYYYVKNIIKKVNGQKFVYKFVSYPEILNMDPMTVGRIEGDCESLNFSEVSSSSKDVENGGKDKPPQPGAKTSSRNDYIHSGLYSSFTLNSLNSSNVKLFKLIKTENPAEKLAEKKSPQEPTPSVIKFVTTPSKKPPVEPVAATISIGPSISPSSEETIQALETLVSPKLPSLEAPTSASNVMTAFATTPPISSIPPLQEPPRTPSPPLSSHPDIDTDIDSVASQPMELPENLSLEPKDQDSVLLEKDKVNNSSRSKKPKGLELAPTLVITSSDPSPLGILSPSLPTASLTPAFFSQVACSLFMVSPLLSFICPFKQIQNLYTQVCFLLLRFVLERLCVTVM
To be noted: protein: recombinant; tags: N-terminal GST; dsDNA, one strand shown. The method, boiled down:
as §1

A further assay deals with T4, ETV2 (Homo sapiens, UniProt O00321 1-342).
T4 sequence: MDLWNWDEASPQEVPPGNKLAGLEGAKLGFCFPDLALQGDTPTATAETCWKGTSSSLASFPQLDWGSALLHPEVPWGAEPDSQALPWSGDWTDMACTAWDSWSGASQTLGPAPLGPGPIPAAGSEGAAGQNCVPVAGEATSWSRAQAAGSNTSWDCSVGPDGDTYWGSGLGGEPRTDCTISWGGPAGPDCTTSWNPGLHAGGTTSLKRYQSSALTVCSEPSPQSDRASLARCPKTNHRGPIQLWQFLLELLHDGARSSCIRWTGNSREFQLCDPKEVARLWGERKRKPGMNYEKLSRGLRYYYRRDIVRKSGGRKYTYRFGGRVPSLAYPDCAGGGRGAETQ
To be noted: protein: recombinant; tags: N-terminal GST; dsDNA, one strand shown. The method, boiled down: as §1

Another assay concerns the target T5, ELF3 (Homo sapiens, UniProt P78545 1-371).
T5 sequence: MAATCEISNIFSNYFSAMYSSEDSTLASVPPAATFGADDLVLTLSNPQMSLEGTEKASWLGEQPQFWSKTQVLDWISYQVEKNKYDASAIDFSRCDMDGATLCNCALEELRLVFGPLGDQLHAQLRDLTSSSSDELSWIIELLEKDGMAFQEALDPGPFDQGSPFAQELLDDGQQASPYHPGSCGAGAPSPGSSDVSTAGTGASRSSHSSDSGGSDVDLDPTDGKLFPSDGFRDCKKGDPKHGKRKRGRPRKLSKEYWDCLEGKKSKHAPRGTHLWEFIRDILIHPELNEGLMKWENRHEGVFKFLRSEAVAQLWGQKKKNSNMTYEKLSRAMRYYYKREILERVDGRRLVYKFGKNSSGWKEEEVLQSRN
Particulars: protein: recombinant; tags: N-terminal GST; dsDNA, one strand shown. The method, boiled down:
as §1

Another assay addresses CRX (Homo sapiens, UniProt O43186 1-299). Particulars: protein: recombinant; tags: N-terminal GST; dsDNA, one strand shown. The method, boiled down: as §1
For a further assay, the target named is ETV1 (Homo sapiens, UniProt P50549 1-477). Particulars: protein: recombinant; tags: N-terminal GST; dsDNA, one strand shown. The method, boiled down:
as §1

In another assay the target is T6, ERF (Homo sapiens, UniProt P50548 1-548).
T6 sequence: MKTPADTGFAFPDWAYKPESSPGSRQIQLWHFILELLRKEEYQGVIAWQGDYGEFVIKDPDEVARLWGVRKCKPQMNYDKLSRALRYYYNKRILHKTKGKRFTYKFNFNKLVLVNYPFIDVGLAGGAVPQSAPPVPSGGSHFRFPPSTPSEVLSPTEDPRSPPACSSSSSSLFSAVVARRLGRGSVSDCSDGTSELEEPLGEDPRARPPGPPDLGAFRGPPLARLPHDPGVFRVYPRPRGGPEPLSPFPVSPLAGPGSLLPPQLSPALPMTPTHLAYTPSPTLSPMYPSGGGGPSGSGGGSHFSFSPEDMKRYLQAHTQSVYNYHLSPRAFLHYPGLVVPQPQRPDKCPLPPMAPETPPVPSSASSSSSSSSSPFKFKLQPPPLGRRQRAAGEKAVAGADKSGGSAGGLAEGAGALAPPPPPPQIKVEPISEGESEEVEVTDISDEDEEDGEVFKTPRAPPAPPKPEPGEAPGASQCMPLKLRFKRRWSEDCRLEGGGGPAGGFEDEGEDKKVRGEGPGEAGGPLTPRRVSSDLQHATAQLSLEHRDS
Particulars: protein: recombinant; tags: N-terminal GST; dsDNA, one strand shown. The method, boiled down: as §1

Another assay concerns the target T7, ETV3L (Homo sapiens, UniProt Q6ZN32 1-361).
T7 sequence: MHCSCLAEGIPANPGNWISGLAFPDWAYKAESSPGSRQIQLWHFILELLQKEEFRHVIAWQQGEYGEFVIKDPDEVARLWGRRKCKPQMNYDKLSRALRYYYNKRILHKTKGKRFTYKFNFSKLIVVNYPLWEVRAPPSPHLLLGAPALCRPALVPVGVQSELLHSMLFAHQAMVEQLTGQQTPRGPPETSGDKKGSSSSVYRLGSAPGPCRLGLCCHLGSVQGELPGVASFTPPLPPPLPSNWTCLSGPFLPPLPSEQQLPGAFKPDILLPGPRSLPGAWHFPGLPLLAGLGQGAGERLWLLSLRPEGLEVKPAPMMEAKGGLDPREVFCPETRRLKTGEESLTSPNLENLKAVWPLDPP
To be noted: protein: recombinant; tags: N-terminal GST; dsDNA, one strand shown. The method, boiled down: as §1

The target in a further assay is T8, ETS2 (Homo sapiens, UniProt P15036 1-469).
T8 sequence: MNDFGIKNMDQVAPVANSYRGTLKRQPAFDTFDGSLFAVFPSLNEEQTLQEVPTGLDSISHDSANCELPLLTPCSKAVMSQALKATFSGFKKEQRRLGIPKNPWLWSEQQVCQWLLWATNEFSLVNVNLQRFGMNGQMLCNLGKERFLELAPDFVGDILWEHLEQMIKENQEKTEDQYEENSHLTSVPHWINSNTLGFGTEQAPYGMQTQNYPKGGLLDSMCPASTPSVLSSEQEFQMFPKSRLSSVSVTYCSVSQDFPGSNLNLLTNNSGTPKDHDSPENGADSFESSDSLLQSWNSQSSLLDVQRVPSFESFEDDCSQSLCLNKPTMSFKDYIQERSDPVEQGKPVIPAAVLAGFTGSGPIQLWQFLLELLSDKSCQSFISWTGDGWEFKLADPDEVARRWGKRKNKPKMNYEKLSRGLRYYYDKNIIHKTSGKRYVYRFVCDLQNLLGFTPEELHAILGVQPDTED
To be noted: protein: recombinant; tags: N-terminal GST; dsDNA, one strand shown. The method, boiled down: as §1

The target of a further assay is T9, SPDEF (Homo sapiens, UniProt O95238 1-335).
T9 sequence: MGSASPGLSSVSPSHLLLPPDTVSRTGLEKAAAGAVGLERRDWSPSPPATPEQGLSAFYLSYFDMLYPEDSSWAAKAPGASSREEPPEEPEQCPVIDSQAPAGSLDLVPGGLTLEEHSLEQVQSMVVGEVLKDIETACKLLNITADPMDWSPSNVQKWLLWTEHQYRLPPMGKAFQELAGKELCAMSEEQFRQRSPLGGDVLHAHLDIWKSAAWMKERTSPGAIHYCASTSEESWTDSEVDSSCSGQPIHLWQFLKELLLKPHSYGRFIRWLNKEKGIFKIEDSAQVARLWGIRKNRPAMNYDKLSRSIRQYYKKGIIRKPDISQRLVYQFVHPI
Particulars: protein: recombinant; tags: N-terminal GST; dsDNA, one strand shown. The method, boiled down: as §1

The next assay deals with T10, ETV7 (Homo sapiens, UniProt Q9Y603 1-341).
T10 sequence: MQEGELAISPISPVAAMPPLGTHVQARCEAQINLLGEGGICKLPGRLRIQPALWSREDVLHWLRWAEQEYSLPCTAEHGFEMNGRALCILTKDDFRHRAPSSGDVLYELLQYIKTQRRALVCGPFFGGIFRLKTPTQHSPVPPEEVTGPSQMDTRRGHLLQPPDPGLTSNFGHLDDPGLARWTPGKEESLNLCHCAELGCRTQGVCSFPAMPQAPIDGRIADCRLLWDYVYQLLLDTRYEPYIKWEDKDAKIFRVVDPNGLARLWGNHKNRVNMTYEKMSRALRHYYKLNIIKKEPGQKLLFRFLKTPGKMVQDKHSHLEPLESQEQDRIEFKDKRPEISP
Particulars: protein: recombinant; tags: N-terminal GST; dsDNA, one strand shown. The method, boiled down:
as §1

The next assay addresses T11, ELF5 (Homo sapiens, UniProt Q9UKW6-2 1-255).
T11 sequence: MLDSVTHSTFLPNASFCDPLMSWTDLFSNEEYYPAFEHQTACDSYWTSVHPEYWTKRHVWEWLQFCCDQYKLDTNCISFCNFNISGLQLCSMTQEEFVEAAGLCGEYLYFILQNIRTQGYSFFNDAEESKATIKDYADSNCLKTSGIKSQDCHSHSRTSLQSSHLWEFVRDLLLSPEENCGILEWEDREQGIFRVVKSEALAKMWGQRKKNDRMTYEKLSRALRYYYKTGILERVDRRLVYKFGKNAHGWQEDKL
Particulars: protein: recombinant; tags: N-terminal GST; dsDNA, one strand shown. The method, boiled down:
as §1

In the next assay the target is T12, ETV3 (Homo sapiens, UniProt P41162-2 1-143).
T12 sequence: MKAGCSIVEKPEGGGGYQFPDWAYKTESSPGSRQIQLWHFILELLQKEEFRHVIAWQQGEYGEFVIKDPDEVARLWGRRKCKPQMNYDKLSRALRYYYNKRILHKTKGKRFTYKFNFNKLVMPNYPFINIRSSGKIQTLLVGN
Particulars: protein: recombinant; tags: N-terminal GST; dsDNA, one strand shown. The method, boiled down:
as §1

The next assay has as its target ETV6 (Homo sapiens, UniProt P41212 1-452). To be noted: protein: recombinant; tags: N-terminal GST; dsDNA, one strand shown. The method, boiled down:
as §1

Chain of CRX (O43186 whole entry): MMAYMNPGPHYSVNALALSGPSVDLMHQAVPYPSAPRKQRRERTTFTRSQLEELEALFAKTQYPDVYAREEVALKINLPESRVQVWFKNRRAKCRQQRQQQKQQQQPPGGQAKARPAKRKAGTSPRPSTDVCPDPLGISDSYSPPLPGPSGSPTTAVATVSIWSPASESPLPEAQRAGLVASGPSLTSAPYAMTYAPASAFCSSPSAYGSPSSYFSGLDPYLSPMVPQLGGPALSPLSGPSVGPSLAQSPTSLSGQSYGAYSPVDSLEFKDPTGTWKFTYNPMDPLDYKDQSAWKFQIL
Chain of ETV1 (P50549 whole entry): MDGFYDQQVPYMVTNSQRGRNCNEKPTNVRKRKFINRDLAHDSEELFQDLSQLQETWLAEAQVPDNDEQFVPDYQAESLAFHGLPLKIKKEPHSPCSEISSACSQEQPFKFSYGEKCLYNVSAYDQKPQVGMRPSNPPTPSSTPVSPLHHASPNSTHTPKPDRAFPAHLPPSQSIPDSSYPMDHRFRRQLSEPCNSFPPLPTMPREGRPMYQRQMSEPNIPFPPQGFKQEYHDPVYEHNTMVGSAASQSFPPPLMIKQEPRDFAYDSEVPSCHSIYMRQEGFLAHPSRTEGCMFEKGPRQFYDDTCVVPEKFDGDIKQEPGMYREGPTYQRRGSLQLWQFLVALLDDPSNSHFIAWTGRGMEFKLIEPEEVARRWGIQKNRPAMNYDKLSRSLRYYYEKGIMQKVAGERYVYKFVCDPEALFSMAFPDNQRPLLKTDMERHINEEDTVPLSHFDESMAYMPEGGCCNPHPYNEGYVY
Chain of ELF4 (Q99607 whole entry): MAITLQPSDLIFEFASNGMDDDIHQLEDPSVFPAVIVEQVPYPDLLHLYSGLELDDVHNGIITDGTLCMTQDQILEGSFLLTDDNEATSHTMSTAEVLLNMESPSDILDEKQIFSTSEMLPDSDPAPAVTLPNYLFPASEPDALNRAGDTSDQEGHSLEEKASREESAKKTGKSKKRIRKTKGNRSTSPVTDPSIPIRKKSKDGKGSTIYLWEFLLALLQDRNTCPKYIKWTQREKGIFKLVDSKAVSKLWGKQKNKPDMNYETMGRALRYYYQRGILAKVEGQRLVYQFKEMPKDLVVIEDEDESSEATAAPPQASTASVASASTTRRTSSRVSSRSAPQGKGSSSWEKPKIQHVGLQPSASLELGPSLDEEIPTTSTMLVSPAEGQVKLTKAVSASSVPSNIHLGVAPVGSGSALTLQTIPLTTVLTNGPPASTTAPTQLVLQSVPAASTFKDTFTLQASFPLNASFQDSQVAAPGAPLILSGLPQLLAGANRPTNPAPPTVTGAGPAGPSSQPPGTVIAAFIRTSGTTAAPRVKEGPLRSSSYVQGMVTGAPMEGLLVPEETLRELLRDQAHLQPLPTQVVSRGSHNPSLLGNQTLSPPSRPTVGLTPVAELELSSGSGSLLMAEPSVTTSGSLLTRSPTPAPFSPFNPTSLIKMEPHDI
Chain of HSF1 (Q00613 whole entry): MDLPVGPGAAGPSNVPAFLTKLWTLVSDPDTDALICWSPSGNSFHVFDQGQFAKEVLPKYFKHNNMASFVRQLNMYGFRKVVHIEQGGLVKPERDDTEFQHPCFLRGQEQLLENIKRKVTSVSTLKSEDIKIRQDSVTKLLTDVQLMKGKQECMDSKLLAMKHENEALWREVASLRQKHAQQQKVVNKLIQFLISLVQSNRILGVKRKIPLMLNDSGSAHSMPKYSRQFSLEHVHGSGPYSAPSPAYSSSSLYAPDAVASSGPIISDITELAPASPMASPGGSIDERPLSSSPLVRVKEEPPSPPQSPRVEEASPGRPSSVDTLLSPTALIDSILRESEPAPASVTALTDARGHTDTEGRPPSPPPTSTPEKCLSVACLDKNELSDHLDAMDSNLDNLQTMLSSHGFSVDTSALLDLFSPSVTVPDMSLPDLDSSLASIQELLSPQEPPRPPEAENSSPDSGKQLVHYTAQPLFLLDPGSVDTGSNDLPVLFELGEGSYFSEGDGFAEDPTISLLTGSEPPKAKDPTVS
Chain of ETV5 (P41161 whole entry): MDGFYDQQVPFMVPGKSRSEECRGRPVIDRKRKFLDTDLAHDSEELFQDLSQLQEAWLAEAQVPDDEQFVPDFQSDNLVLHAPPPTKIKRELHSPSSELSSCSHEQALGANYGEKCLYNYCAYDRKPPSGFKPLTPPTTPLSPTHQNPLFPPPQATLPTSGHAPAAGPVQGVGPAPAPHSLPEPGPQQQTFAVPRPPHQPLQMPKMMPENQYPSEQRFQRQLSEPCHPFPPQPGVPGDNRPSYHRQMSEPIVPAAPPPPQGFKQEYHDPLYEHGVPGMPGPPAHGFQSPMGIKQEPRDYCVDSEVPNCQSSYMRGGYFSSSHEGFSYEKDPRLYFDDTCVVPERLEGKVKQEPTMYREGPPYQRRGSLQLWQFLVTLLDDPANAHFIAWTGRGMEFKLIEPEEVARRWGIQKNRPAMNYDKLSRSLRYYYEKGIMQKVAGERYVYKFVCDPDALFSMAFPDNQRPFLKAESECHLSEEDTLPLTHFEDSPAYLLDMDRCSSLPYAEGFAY
Chain of ETV6 (P41212 whole entry): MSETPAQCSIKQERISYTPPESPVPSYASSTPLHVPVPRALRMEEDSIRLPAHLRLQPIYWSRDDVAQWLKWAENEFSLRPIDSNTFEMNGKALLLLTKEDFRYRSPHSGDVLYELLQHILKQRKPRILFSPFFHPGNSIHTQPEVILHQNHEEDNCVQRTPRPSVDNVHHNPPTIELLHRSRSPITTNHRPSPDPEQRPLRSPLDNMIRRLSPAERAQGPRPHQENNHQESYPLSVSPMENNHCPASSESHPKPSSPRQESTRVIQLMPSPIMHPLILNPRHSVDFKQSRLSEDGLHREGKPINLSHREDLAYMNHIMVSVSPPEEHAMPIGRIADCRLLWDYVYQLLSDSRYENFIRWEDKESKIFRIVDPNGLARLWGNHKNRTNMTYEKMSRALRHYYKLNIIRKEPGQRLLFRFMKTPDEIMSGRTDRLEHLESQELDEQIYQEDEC

AATATG: the binding signal with FEV was 1.12 fold enrichment (6-mer frequency, TF over GST control); with ETV5, 1.2 fold enrichment (6-mer frequency, TF over GST control); in the assay with HSF1, 1.12 fold enrichment (6-mer frequency, TF over GST control); with SPIC, 1.28 fold enrichment (6-mer frequency, TF over GST control); with ELF4 it was 1.16 fold enrichment (6-mer frequency, TF over GST control); with ELK4, 1.18 fold enrichment (6-mer frequency, TF over GST control). Moreover, the binding signal was 1.07 fold enrichment (6-mer frequency, TF over GST control) with ETV2; 1.21 fold enrichment (6-mer frequency, TF over GST control) with ELF3; 1.1 fold enrichment (6-mer frequency, TF over GST control) with CRX; 1.13 fold enrichment (6-mer frequency, TF over GST control) in the assay with ETV1; 1.07 fold enrichment (6-mer frequency, TF over GST control) in the assay with ERF; 1.15 fold enrichment (6-mer frequency, TF over GST control) with ETV3L. The binding signal with ETS2 was 1.15 fold enrichment (6-mer frequency, TF over GST control); with SPDEF, 1.08 fold enrichment (6-mer frequency, TF over GST control); with ETV7 it was 1.21 fold enrichment (6-mer frequency, TF over GST control); with ELF5, 1.1 fold enrichment (6-mer frequency, TF over GST control); with ETV3 it was 1.14 fold enrichment (6-mer frequency, TF over GST control); in the assay with ETV6 it was 1.14 fold enrichment (6-mer frequency, TF over GST control).
